An excerpt weighted towards active compounds, which were near 0.49% of everything screened.
LDHA block – blocks human lactate dehydrogenase A; activity change, % (values are at about 110 or 230 µM); 0.15% of 480,000 active; P00338; AID 1347041; purified LDHA, NADH/diaphorase-resazurin fluorescence; active compounds read low; in the data active = activity change below about -30%; inconclusive = mostly about -25% to -30%;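 note: plate controls were DMSO wells for no effect and wells without enzyme for full effect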
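Human LDH5 (2 nM) was incubated with 0.06 mM NADH and 0.2 mM pyruvate for 5 min at room temperature in Tris pH 7.4. Remaining NADH was coupled through diaphorase/resazurin, and resorufin fluorescence was read at 0 and 20 min.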
IDH1 R132H inh – blocks human mutant IDH1 R132H enzyme; O75874; IDH1-R132H enzyme, NADPH consumption, diaphorase/resazurin fluorescence; Potency, µM (series often up to 76.6 µM), for inactives: top-dose activity change, negative = inhibition, actives largely listed as inhibitors; 0.093% of 390,000 active; note: potency is the fitted concentration of half-maximal effect; % is set by controls: 0 for no effect and ±100 for the full control effect; nearly all actives have a fitted effect of over 65% in size
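IDH1-R132H (0.5 ug/mL) preincubated 30 min with compound, then NADPH (0.016 mM) and alpha-KG (2 mM) added; 80 min at RT, pH 7.5. Remaining NADPH coupled via diaphorase/resazurin to fluorescence (540/590 nm); concentration-response curves normalized to no-enzyme control.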
Vif-A3G inh – blocks the Vif interaction with human APOBEC3G; Q9HC16; HeLa A3G-eYFP + Vif (tagged APOBEC3G with the HIV-1 protein that degrades it), YFP fluorescence, overnight; Potency, µM (titrated, usually from 46.1 µM), without a hit: top-dose activity, negative = active, usual class: inhibitors; 0.076% of 410,000 active; AID 602310; note: potency is the fitted concentration of half-maximal effect; % is set by controls: 0 for no effect and ±100 for the full control effect; nearly all actives have a fitted effect of over 60% in size
Target sequence (Q9HC16 whole entry, looked up): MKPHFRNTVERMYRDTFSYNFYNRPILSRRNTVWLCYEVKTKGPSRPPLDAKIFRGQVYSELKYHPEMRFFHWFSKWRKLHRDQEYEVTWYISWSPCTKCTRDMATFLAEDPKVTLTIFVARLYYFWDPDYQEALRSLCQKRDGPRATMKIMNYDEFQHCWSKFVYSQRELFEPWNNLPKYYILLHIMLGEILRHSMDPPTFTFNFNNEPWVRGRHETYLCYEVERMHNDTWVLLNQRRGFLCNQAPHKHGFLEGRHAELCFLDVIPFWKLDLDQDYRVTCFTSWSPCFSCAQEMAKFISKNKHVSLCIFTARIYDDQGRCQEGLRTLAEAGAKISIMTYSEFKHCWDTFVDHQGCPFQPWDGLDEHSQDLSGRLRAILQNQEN
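Read-out is eYFP fluorescence (Ex 488/Em 500-530) from Vif-expressing HeLa A3G-eYFP cells; more signal means A3G escaped Vif-mediated degradation. Cells plated overnight, compound pinned in, incubated overnight at 37 deg C.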
Vif-APOBEC3F blk – blocks the Vif interaction with APOBEC3F | AID 602313 | 0.2% of 390,000 active | HeLa A3F-eYFP + Vif (tagged APOBEC3F with the HIV-1 protein that degrades it), YFP fluorescence increase | Potency, µM (highest dose often 46.1 µM), without a hit: at the highest dose activity, negative = active; note: potency is the fitted concentration of half-maximal effect; % of control where 0% means no effect; nearly all actives have a fitted effect of over 65% in size
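HeLa cells stably expressing A3F-eYFP plus Vif, plated and incubated overnight at 37 deg C, then exposed to compounds overnight at 37 deg C. Blocked degradation read as raised yellow fluorescence (Ex 488/Em 500-530).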
Pin1 inh – human Pin1 inhibition. Q13526. Pin1 FP peptide displacement, HiFluor488, 10 min. Potency, µM (top dose mostly 115 µM), inactives show at the top dose activity, negative = inhibition, actives largely listed as inhibitors. 0.009% of 390,000 active. AID 504891; active = well fitted inhibition curve with a large enough effect in the polarisation, with a control signal flat, not every such curve was filed as active; inconclusive = small, poorly fitted or top-dose-only effect, or effect the other way, or a change in a side signal; inactive = no such curve, though single readings can be large or run the other way; the % refers to the polarisation; note: potency is the fitted concentration of half-maximal effect; % is set by controls: 0 for no effect and ±100 for the full control effect
Target sequence (Q13526 whole entry, looked up): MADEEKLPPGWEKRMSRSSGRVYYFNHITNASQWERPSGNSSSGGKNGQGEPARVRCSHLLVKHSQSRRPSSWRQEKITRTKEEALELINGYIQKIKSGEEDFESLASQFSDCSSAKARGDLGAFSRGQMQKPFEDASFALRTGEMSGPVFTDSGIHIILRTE
PGK inhibitor – T. brucei PGK inhibition | P07378 | PGK/GAPDH coupled, Kinase-Glo luminescence, 60 min | Potency, µM (titrated, usually from 57.5 µM), inactives show at the top dose activity change, negative = inhibition, most hits filed as inhibitors | 0.043% of 380,000 active; note: potency is the fitted concentration of half-maximal effect; % is set by controls: 0 for no effect and ±100 for the full control effect; nearly all actives have a fitted effect of over 60% in size
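Luminescent ATP detection (Kinase-Glo Plus) follows a 60-minute room-temperature incubation, with wells lacking PGK as controls. Buffer: 100 mM TEA (pH 7.6), 5 mM MgCl2, 0.01% Tween-20. Coupling enzyme GAPDH (100 nM final) supplies unstable 1,3-BPG in-well.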
IDH1 autofl – autofluorescence interference, mutant IDH1 hit counter-screen; shares compounds with IDH1 R132H inh; Resorufin detection reagent fluorescence interference, cell-free; inhibition of signal, % at 51.2 µM; 750 tested, under 10 active;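 note: 0% = wells with normal resorufin and full inhibition = wells lacking resorufin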
WT IDH1 inh – selectivity of mutant IDH1 inhibitors: human wild-type IDH1; shares compounds with IDH1 R132H inh; WT IDH1 enzyme, NADPH diaphorase/resazurin fluorescence; Potency, µM (top dose mostly 115 µM), inactives show at the top dose activity change, negative = inhibition, actives largely listed as inhibitors; 9% of 750 active; AID 623995;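 note: potency is the fitted concentration of half-maximal effect; 0% = full WT IDH1 enzyme control and full inhibition = no enzyme wells; nearly all actives have a fitted effect of over 55% in size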
mIDH1 confirm – mutant IDH1 (human) inhibition, confirmed | 83% of 750 active | Potency, µM (highest dose often 76.6 µM), without a hit: at the top dose activity change, negative = inhibition, hits mostly inhibitors | IDH1 R132H enzyme, NADPH diaphorase/resazurin fluorescence | shares compounds with IDH1 R132H inh; note: potency is the fitted concentration of half-maximal effect; nearly all actives have a fitted effect of over 50% in size
* marks the source's active call; other numbers are inactive results; i = inactive; ? = inconclusive; nt = not tested or not shown. Unless noted, calls come from the whole dose curve; as a rule, active = well fitted curve in the direction sought with a large enough effect; inconclusive = small, poorly fitted or top-dose-only effect, or another doubt; inactive = no such curve, though single readings can be large; an effect the other way counts as inactive or inconclusive.

SMILES | LDHA block | IDH1 R132H inh | Vif-A3G inh | Vif-APOBEC3F blk | Pin1 inh | PGK inhibitor | IDH1 autofl | WT IDH1 inh | mIDH1 confirm
CC(C)Cn1c(SCC(=O)N2CCc3ccccc3C2)nc2cc(Cl)ccc2c1=O | -6.2 | ? | 0.7% | 6.7% | 3.6% | -11.9% | nt | nt | nt
Cc1ccc(C)c(Sc2ccc(NC(=O)CCl)cc2)c1 | 4.4 | ? | -14.9% | 0.3% | 1.0% | i | -5.5 | -27.3% | 39.8µM*
C=C1CC2(CC(c3ccccc3)OC(c3ccccc3)C2)OC1=O (configuration not stated) | -3.3 | 58.5µM* | -17.8% | 6.1% | -0.8% | 5.1% | 2.5 | ? | 22.4µM*
CCOc1cc(C=C2C(=O)c3ccccc3C2=O)ccc1OCC(=O)Nc1ccc(C)cc1 | -5.7 | ? | 1.3% | ? | ? | 8.0% | -3.6 | 7.1% | 15.8µM*
COc1ccc(C2CC(c3ccccc3)=NN2S(=O)(=O)c2ccccc2)cc1 (configuration not stated) | -4.3 | -3.4% | -28.6% | ? | 46.8% | 12.3% | nt | nt | nt
Cc1onc(-c2c(F)cccc2Cl)c1C(=O)Nc1cc(S(=O)(=O)N2CCCCC2)ccc1O | -4.1 | 52.1µM* | -2.9% | 0.7% | ? | 2.1% | 8.0 | -4.5% | 35.5µM*
Clc1ccc(-c2csc(NNC3=NCCCCC3)n2)cc1 | -8.3 | ? | -1.3% | -5.3% | 1.8% | -8.5% | 0.3 | ? | 44.7µM*
CCN(CC)S(=O)(=O)c1ccc2c(c1)N(CC(=O)Nc1ccc(Cl)cc1)C(=O)C1CCCN21 (configuration not stated) | 1.7 | ? | -18.1% | -14.3% | ? | 9.0% | 3.6 | -2.3% | 28.2µM*
CCC(C)Sc1ccc([C@@H]2[C@@H]3C(=O)N(C)C(=O)[C@@H]3[C@]3(C(=O)OC)CCCCN23)cc1OC (some centres not stated) | 1.2 | 35.5µM* | -6.3% | 6.8% | ? | 8.4% | -7.3 | 1.1% | 15.8µM*
NNC(=O)c1csc(CS(=O)(=O)c2ccc(Cl)cc2)n1 | -5.3 | 5.2% | -2.2% | 0.9% | -0.2% | 5.2% | nt | nt | nt
NNC(=O)c1csc(Cc2c(Cl)sc3ccc(Cl)cc23)n1 | -3.1 | 52.1µM* | 0.0% | 6.9% | -4.2% | -6.1% | 5.9 | 14.0% | -10.9%
N#CC1=C2N=C(N)c3ccccc3N2C2=C(C(=O)CCC2)C1c1ccc(F)cc1 (configuration not stated) | -13.0 | ? | -5.5% | 19.5% | 4.0% | -1.0% | -3.5 | -1.3% | ?
Cc1cccc(NC(NC(=O)c2cccc(Cl)c2)C(Cl)(Cl)Cl)c1 (configuration not stated) | 11.3 | nt | nt | nt | nt | nt | nt | nt | nt
Cc1ccc(Sc2ccc(NC(=O)CCl)cc2)cc1C | 3.6 | ? | -8.6% | -5.6% | 2.1% | i | -2.0 | ? | 39.8µM*
O=C(NC(C1CC1)C1CC1)c1cccc(Cl)c1 | 0.7 | nt | nt | nt | nt | nt | nt | nt | nt
CSc1ccccc1C(=O)Nc1ccc(C)cc1C | -11.5 | 14.1% | -3.3% | 0.2% | 3.8% | i | nt | nt | nt
Cc1cc(C(=O)CSc2nnc(C(C)Oc3ccc(F)cc3)o2)c(C)n1Cc1ccco1 (configuration not stated) | -2.0 | nt | nt | nt | nt | nt | nt | nt | nt
